The test concerns the target Lethal factor (Bacillus anthracis) (UniProt P15917). The test is described as follows: Bacillus anthracis LF protease inhibitors, confirmation, biochemical, multiplex microsphere, cherry pick 1 (AID 602142). The conditions noted are these: multiplex microsphere protease cleavage assay, at 10 µM, active compounds read high.

Some of the results follow. Values without a mark were called inactive. The rule behind the calls is not given here.

Lethal factor (Bacillus anthracis), sequence (P15917 whole entry, looked up): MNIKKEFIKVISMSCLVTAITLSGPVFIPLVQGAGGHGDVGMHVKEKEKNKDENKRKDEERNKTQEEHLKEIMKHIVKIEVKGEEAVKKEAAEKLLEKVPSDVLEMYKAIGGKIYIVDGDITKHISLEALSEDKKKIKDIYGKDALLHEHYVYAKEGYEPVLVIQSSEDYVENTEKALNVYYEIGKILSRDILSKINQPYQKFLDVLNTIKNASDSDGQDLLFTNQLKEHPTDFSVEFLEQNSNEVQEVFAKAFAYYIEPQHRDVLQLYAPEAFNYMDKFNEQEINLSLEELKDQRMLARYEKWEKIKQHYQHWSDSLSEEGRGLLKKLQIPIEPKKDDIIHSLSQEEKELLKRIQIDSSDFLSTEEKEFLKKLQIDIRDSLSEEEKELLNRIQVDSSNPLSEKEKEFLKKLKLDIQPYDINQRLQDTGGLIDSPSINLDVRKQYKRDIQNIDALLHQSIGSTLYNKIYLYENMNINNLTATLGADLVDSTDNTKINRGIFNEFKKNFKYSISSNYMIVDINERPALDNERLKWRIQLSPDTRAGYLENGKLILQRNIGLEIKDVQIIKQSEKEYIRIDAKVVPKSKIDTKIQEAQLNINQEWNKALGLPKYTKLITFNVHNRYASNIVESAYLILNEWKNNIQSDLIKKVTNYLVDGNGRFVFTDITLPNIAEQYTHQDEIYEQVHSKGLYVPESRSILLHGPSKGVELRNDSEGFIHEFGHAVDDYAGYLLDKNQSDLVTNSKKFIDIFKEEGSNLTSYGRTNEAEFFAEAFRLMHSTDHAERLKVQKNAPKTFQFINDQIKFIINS

As to `CC1CCc2c(sc3nc4n(c(=O)c23)CCS4)C1` (configuration not stated), the inhibition was 3.6%.

Consider `O=S(=O)(NC1CCCCC1N1CCC(O)CC1)c1ccc(Cl)cc1` (configuration not stated), for which the inhibition was -1.6%. `CCOc1nnc(C)c2c(C)n(-c3cccc(Cl)c3)nc12`: the inhibition was 3.5%. To `Brc1ccc2ncnc(NCc3cccnc3)c2c1` belongs -1.9%.

With `CC(=O)c1cccc(NC(=O)N2CCCC2C(=O)NCCc2ccccc2)c1` (configuration not stated), the inhibition is 4.9%.

With `COCCn1nnnc1C(c1cc2ccc(OC)cc2[nH]c1=O)N1CCc2ccccc2C1` (configuration not stated), the inhibition was -6.3%. To `COc1ccc(C(=O)Nc2nc(-c3ccc(OC)cc3)c(-c3ccc([N+](=O)[O-])cc3)s2)cc1` belongs 15.9%.

The values above are taken from PubChem BioAssay AID602142 (NMMLSC, 2011).
